Rows were chosen to be rich in hits. Some 16% of all compounds tested hit in one or more screens of this group.
DT40 TDP1 CPT – qHTS for Inhibitors of human tyrosyl-DNA phosphodiesterase 1 (TDP1): qHTS in cells in presence of CPT; 420,000 compounds, 12% hits; chicken DT40 Tdp1-/-;hTDP1 cells + 20 nM CPT, ATP luminescence, 48 h; AID 686979, 2013; Potency, µM (highest dose often 46.2 µM), inactives show top-dose activity change, negative = growth inhibition, most hits filed as inhibitors; note: potency is the fitted concentration of half-maximal effect; % is set by controls: 0 for no effect and ±100 for the full control effect; nearly all actives have a fitted effect of over 55% in size
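Chicken DT40 Tdp1-/- cells complemented with human TDP1, 400 cells/well, exposed to compounds plus 20 nM camptothecin for at least 48 h at 37 C; viability read as ATP content by CellTiter-Glo luminescence.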
uPA surface inh – qHTS for Inhibitors of Cell Surface uPA Generation. cell surface uPA generation assay, qHTS. Potency, µM (series often up to 38.3 µM), without a hit: top-dose activity change, negative = inhibition, usual class: inhibitors. 330,000 compounds, 0.31% hits. AID 540303, 2011; active = well fitted inhibition curve with a large enough effect; inconclusive = small, poorly fitted or top-dose-only effect; inactive = no such curve, though single readings can be large or run the other way; tested in mouse RAW 264.7 cells; note: potency is the fitted concentration of half-maximal effect; % is set by controls: 0 for no effect and ±100 for the full control effect; nearly all actives have a fitted effect of over 55% in size
miR-21 act – qHTS Assay for Modulators of miRNAs and/orActivators of miR-21; HeLa miR-21 FLuc reporter, luciferase, 48 h; Potency, µM (top dose mostly 38.3 µM), for the others: at the highest dose activity change, positive = activation, actives largely listed as activators; 340,000 tested, under 10 active; AID 2288, 2010;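 note: % of control where 0% means no effect; miR-21 action dims this reporter so a rising signal means less miR-21 action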
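HeLa cells endogenously expressing miR-21, stably carrying CMV-driven firefly luciferase with a downstream miR-21 binding site, 2000 cells/well. Titrations up to approximately 40 uM, 48 hours; luciferase luminescence read.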
TDP1 inh – qHTS Assay for Inhibitors of Tyrosyl-DNA Phosphodiesterase (TDP1); recombinant TDP1, AlphaScreen DNA substrate cleavage; 350,000 compounds, 0.28% hits; Tyrosyl-DNA phosphodiesterase 1 (Homo sapiens), Q9NUW8; Potency, µM (top dose mostly 130 µM), for the others: top-dose activity change, negative = inhibition, actives largely listed as inhibitors; note: potency is the fitted concentration of half-maximal effect; % is set by controls: 0 for no effect and ±100 for the full control effect; nearly all actives have a fitted effect of over 40% in size
Target sequence (Q9NUW8 whole entry, looked up): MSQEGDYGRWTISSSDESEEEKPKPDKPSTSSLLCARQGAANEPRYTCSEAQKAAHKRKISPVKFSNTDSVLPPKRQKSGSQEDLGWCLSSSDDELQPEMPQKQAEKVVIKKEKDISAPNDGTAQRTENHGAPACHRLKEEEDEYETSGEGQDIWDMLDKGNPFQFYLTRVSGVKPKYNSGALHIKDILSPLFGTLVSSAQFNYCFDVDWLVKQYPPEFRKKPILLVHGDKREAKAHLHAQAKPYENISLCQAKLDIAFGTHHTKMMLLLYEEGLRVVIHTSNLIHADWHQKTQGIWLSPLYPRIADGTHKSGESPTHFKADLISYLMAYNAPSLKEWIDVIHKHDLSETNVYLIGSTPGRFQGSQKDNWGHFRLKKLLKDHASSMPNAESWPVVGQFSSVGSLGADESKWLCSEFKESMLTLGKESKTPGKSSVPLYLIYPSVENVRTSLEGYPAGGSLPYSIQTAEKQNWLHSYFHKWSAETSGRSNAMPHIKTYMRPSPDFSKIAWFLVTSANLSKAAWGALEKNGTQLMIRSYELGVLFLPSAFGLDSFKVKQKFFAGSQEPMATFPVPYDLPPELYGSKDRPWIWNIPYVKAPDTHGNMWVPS
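Recombinant human Tdp1 (E. coli-expressed, 1 nM final) preincubated with compounds 15 min at room temperature, then 5'-biotin/3'-phosphotyrosine-FITC DNA substrate (15 nM final) added for 5 min. AlphaScreen beads (10 ug/ml final) added 10 min; cleavage lowers signal.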
DT40 TDP1 no CPT – qHTS for Inhibitors of human tyrosyl-DNA phosphodiesterase 1 (TDP1): qHTS in cells in absence of CPT. 420,000 compounds, 15% hits. AID 686978, 2013. DT40 Tdp1-/- hTDP1 cells, no CPT, ATP luminescence, 48 h. Potency, µM (top dose mostly 46.2 µM), for inactives: at the highest dose activity change, negative = growth inhibition, usual class: inhibitors; note: potency is the fitted concentration of half-maximal effect; % is set by controls: 0 for no effect and ±100 for the full control effect; nearly all actives have a fitted effect of over 55% in size
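Growth kinetics read by CellTiter-Glo luminescence after ≥48 hr at 37 °C. Cells: DT40 Tdp1-/- stably carrying human TDP1, 400 per well, compound exposure in the absence of CPT (DMSO vehicle).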
* hit, by the source's call; ? = inconclusive; · = not tested or not shown; [ ] = remark or other dose. Unless noted, calls come from the whole dose curve; as a rule, active = well fitted curve in the direction sought with a large enough effect; inconclusive = small, poorly fitted or top-dose-only effect, or another doubt; inactive = no such curve, though single readings can be large; an effect the other way counts as inactive or inconclusive.

SMILES	DT40 TDP1 CPT	uPA surface inh	miR-21 act	TDP1 inh	DT40 TDP1 no CPT
CCN(CC)S(=O)(=O)c1cccc(C(=O)N[C@H](C(=O)Nc2nc3ccc(F)cc3s2)C(C)C)c1	16µM*	-8%	13%	2%	15µM*
O=C(O)Cc1ccc(O)cc1	-2%	3%	·	·	-1%
COc1ccc(NC(=O)Cn2cc(S(=O)(=O)c3ccccc3)c(=O)c3cc4c(cc32)OCO4)cc1	3%	·	2%	-4%	0%
O=C(NCCC(=O)N1CCN(S(=O)(=O)c2ccccc2Cl)CC1)Nc1ccccc1	-24%	3%	·	-4%[56.1 µM]	-1%
COc1cc(C(=O)OCCc2cc3ccccc3c(=O)o2)cc(OC)c1OC	4.1µM*	1.1µM*	·	0%	5.8µM*
Brc1cccc(CNCCSc2nnnn2-c2ccccc2)c1	-27%	·	0%	5%	-17%
COCCN(C(=O)c1ccc(OC2CCN(S(=O)(=O)N(C)C)CC2)cc1)C(C)C	?	39%	10%	·	13µM*
CCOC(=O)c1c(C)n(-c2ccccc2)c2ccc(OC(=O)c3cc(OC)cc(OC)c3)cc12	?	·	-10%	3%[12.3 µM]	21µM*
Cc1cc(Br)ccc1NCc1ccccn1	?	1%	-26%	-5%	-22%
Cc1ccc(NC(=O)Cn2c(=O)oc3cc(S(=O)(=O)N4CCCCC4)ccc32)c(C)c1	6.5µM*	·	10%	4%	8.2µM*
O=C(O)CN=C(NS(=O)(=O)c1ccc(Cl)cc1)c1ccc(F)cc1	0%	0%	0%	1%	-17%
Cc1cc(C)cc(OCC(=O)NNC(=O)c2ccccn2)c1	9.2µM*	?	·	-3%[56.1 µM]	6.5µM*
CSc1nc(C)cc(OCC(=O)N/N=C/c2ccccc2O)n1	2.9µM*	-16%	29%	4%	?
COc1ccccc1CNC(=O)c1cc(-c2cccnc2)nc2ccccc12	?	0%	15%	0%	?
Cc1ccc(NC(=O)Cc2nnc(SCC(=O)NC3CCCC3)n2C)cc1	-25%	3%	-2%	·	-3%
CC(C)=CCN1CCN(Cc2cnc(-c3ccccc3)s2)CC1CCO (stereo unspecified)	26µM*	-9%	-2%	·	?
CCN(CC)S(=O)(=O)c1cc(C)c(C)cc1OCC(=O)NC1CCCC1	15µM*	13%	7%	0%	21µM*
Cc1cccc2cc(CN(CC(C)C)S(=O)(=O)c3ccccc3)c(=O)[nH]c12	?	2%	-1%	3%	23µM*
Cc1ccc(S(=O)(=O)N(C)CCN(C)S(=O)(=O)c2ccc(C)cc2)cc1	?	2%	·	·	23µM*
COC(=O)Cn1c(CN2CCOCC2)nc2c1c(=O)n(C)c(=O)n2C	7%	4%	-2%	·	-8%
Cc1nc(NCCc2ccc(O)cc2)c2nnn(Cc3ccccc3)c2n1	?	-10%	8%	·	15µM*
O=C(Nc1sc2c(c1C(=O)NCc1ccccc1)CCCC2)c1cc(=O)c2cc(Cl)ccc2o1	11%	·	-1%	6%	-1%
O=C(NCC(c1cccs1)N1CCOCC1)C1CCN(S(=O)(=O)c2cc(Cl)ccc2Cl)CC1 (stereo unspecified)	-24%	-4%	·	·	?
Cc1[nH]n(-c2cccc3ccccc23)c(=O)c1C=Nc1ccc2[nH]c(=O)[nH]c2c1	-8%	2%	-5%	4%	-14%
CC(c1ccco1)N(C(=O)c1cccc(S(=O)(=O)N(C)C)c1)c1ccccn1 (stereo unspecified)	?	0%	5%	5%	?
SMILES	DT40 TDP1 CPT	uPA surface inh	miR-21 act	TDP1 inh	DT40 TDP1 no CPT
CCN(CC)c1ccc(C(=O)n2cnc3ccccc32)cc1	?	-10%	-9%	2%	?
COc1ccc(C(CNc2ncnc3sccc23)N(C)C)cc1OC (stereo unspecified)	0%	-4%	-5%	·	-22%
Cc1ccc(C(=O)OC(C)C(=O)NC2CCCCC2C)cc1S(=O)(=O)N1CCOCC1 (stereo unspecified)	-13%	-23%	0%	1%	?
COc1ccc(COC(=O)c2cccc(S(=O)(=O)N3CCN(C(C)=O)CC3)c2)cc1	?	-19%	·	-4%	21µM*
O=C(NCCNc1ccc([N+](=O)[O-])cc1)c1ccc(Cl)cc1	-1%	10%	11%	2%	-23%
Cc1cccc(NC(=O)CN(C)C(C)C(=O)Nc2ccc(S(=O)(=O)N3CCCC3)cc2)c1C (stereo unspecified)	?	-2%	·	5%	?
CCc1cc(Cn2nc(-c3ccccc3)cc2C(=O)NCc2ccc(C)cc2)on1	?	-2%	·	-6%	?
Cc1ccc(S(=O)(=O)C(CNC(=O)C(=O)NCc2ccccc2C)c2cccs2)cc1 (stereo unspecified)	?	·	13%	-3%	?
COc1ccc(-c2noc(N3CCC(C(=O)Nc4ccc(C)c(F)c4)CC3)n2)cc1OC	?	·	-12%	6%	16µM*
Cc1ccc2nc(-c3ccc(NC(=O)Cc4cccs4)cc3)[nH]c2c1	23µM*	2%	-30%	1%	?
O=C(CSc1ccc(-c2ccc3c(c2)OCO3)nn1)Nc1nccs1	-23%	-5%	-16%	1%	?
CN(C)S(=O)(=O)N1CCC(Oc2ccc(C(=O)NCC(C)(C)CO)cc2)CC1	9%	·	-6%	1%	?
CC(=O)n1cc(C2C(=O)CC(C)(C)CC2=O)c2ccccc21	-7%	1%	-6%	0%	-11%
CC(C)c1nc2c(c(=O)c3ccccc3n2C)c(=O)n1-c1ccc(F)cc1	15µM*	-11%	7%	0%	12µM*
Cc1nc(-c2ccc(NC(=O)c3ccco3)cc2)cs1	13µM*	?	26%	·	?
CCN(Cc1nc(-c2ccc(OC)cc2)oc1C)S(=O)(=O)c1ccc(Cl)cc1	?	·	13%	-6%	?
COC(=O)c1cc(NC(=O)Cc2coc3cc(OC)ccc23)cc(C(=O)OC)c1	23µM*	3%	-1%	0%	?
COc1cccc(-c2sc3ccc(OC)cc3c2C#CCCO)c1	26µM*	9%	·	-5%	?
N#C/C(=C\c1ccc(O)c(Br)c1)C(=O)N1CCCCC1	10%	0%	-13%	·	11%
Cc1ccccc1Nc1c(-c2ccc(Cl)s2)nc2cccc(C)n12	8.2µM*	·	3%	0%[12.3 µM]	?
Cc1ccccc1C(=O)Nc1cccc(NC(=O)c2ccc(-c3ccc(Br)cc3)o2)c1	23µM*	2%	-5%	3%	8.2µM*
